# Measurements published in PubChem BioAssay (EPA / NIEHS).
# Records with an inconclusive call do not appear. Active and inactive are the calls of the source. How the source made its calls: active means hit-call score of the fitted dose curve at least 0.9, where 1 is the maximum; inconclusive means response in the unintended direction; inactive means score below 0.9.
# Read-out: Broad substrate specificity ATP-binding cassette transporter ABCG2 (Homo sapiens) (UniProt Q9UNQ0)
# Test: CLD_ABCG2_24hr: CellzDirect (CLD) Gene Expression Assay for ABC Transporter (ABCG2) at 24 hours (AID 2283685)
# Protocol: CLD_24hr is a cell-based, multiplexed-readout assay that uses hepatocyte, a human liver primary cell, with measurements taken at 24 hours after chemical dosing in a 96-well plate.CLD_ABCG2_24hr is one of 16 assay component(s) measured or calculated from the CLD_24hr assay. It is designed to make measurements of mRNA induction, a form of inducible reporter, as detected with chemiluminescence signals by Quantitative Nuclease Protection Assay (qNPA) technology.Data from the assay component CLD_ABCG2_24hr was analyzed at the endpoint, CLD_ABCG2_24hr, in the positive analysis fitting direction relative to DMSO as the negative control and baseline of activity. Using a type of inducible reporter, gain-of-signal activity can be used to understand changes in the reporter gene as they relate to the gene ABCG2. Furthermore, this assay endpoint can be referred to as a primary readout. To generalize the intended target to other relatable targets, this assay endpoint is annotated to the transporter intended target family, where subfamily is ABC transporter.
# Human hepatocyte cultures were treated daily for two consecutive days with fresh dosing solutions containing appropriate concentrations of the 320 ToxCast chemicals (chemical identities were blinded to CellzDirect and other ToxCast collaborators), vehicle control (0.2% DMSO), and positive control inducers as summarized in Table 1. Due to the large number of treatment groups and chemicals examined, the ToxCast chemicals were divided into two groups (spanning two independent cultures of hepatocytes from separate donor preparations (Hu778: ToxCast plates 1 and 2; Hu776: ToxCast plates 3 and 4). Each preparation of human hepatocyte cultures was treated with respective vehicle control, medium only control, set of six positive controls/reference chemicals for the five hepatic receptor pathways, and a subset of eight of the ToxCast chemicals (indoxacarb, pyrithiobac-sodium, norflurazon, cyhalofop-butyl, methomyl, thiram, acetochlor, and propiconazole). These replicate data, coupled with internal replicates designed within the blinded ToxCast chemical library, provided additional data to evaluate interindividual differences between hepatocyte preparations and their potential impact on chemical profiles.Cell morphology and integrity were evaluated using phase-contrast microscopy as an indicator of hepatocyte cell health (Tyson & Green, 1987). Cultures for each treatment group (i.e., media, vehicle [0.2% DMSO], positive control inducers [multiple concentrations], and the ToxCast chemicals [multiple concentrations]) were observed and cell morphology was assessed relative to vehicle control cultures at each harvest time point (0, 6, 24, or 48 h). […] Images were evaluated at the conclusion of the study to assess changes in cell integrity and account for the effects of chemical exposure on uncharacteristic changes in concentration-dependent gene expression profiles. The results from these determinations of apparent cytotoxicity were annotated (yes/no) alongside the corresponding qNPA data for reference.At the conclusion of each treatment period, hepatocyte cultures (96-well) were washed with 1 volume of HBSS, lysed by addition of 25 ul ArrayPlate lysis buffer (HTG, Tucson, AZ), and 70 ul/well of Denaturation Oil, denatured by incubation at 95C for 10 min, and frozen at approximately -70C until analysis by nuclease protection assay (qNPA) (Roberts et al., 2007). For qNPA analysis, cell lysates were thawed at 50C for approximately 30 min, qNPA probes were added, and samples were incubated at 95C for 10 min to begin the detection process by denaturing the target RNA, dissociating the duplexes and secondary structure hybridization. At the conclusion of the hybridization period, S1 nuclease reagent was added to each sample to digest all nonprotected nucleotides at 50C for 60-90 min. […]
# Sequence of Broad substrate specificity ATP-binding cassette transporter ABCG2 (Homo sapiens) (Q9UNQ0 whole entry, looked up): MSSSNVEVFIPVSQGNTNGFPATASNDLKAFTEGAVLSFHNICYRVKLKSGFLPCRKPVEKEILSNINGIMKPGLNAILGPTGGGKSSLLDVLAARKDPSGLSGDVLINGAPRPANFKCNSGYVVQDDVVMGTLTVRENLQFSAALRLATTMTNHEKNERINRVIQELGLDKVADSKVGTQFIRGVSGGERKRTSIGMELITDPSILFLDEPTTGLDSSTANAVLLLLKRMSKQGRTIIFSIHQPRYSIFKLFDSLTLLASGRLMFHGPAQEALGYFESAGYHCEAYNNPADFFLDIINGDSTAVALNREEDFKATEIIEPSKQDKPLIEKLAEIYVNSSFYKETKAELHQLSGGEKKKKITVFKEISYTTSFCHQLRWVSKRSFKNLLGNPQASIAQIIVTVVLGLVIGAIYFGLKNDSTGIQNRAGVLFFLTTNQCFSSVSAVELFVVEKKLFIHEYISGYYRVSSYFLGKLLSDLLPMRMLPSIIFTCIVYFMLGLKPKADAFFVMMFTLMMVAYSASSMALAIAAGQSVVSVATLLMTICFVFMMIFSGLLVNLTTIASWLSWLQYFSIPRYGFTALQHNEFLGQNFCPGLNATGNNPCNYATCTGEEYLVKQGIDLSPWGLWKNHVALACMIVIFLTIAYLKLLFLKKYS
row,SMILES,outcome
1,S=C(S)NCCNC(=S)S.[Mn+2].[S-]C([S-])=NCCN=C([S-])[S-].[Zn+2],inactive
2,CCCN(CCC)C(=O)SCC,inactive
3,CCC(C)OC(=O)N1CCCCC1CCO (stereo not given),inactive
4,Cc1nn(C)c(Oc2ccccc2)c1C=NOCc1ccc(C(=O)OC(C)(C)C)cc1,inactive
5,O=C(Nc1ccc([N+](=O)[O-])cc1Cl)c1cc(Cl)ccc1O,inactive
6,CCCCCCC(C)OC(=O)COc1nc(F)c(Cl)c(N)c1Cl (stereo not given),inactive
7,OB(O)O,inactive
8,CCOC(=O)NCCOc1ccc(Oc2ccccc2)cc1,inactive
9,O=C(O)C1(C(=O)Nc2ccc(Cl)cc2Cl)CC1,inactive
10,COC(=O)CSc1cc(N=c2sc(=O)n3n2CCCC3)c(F)cc1Cl,inactive
11,COc1c(Cl)ccc(Cl)c1C(=O)O,inactive
12,CCOC(=O)C(C)Oc1ccc(Oc2nc3ccc(Cl)cc3o2)cc1 (stereo not given),inactive
13,S=C([S-])NCCNC(=S)[S-].[Mn+2],inactive
14,CSC(=O)c1cccc2nnsc12,inactive
15,COC(=O)c1ccc(I)cc1S(=O)(=O)NC(=O)Nc1nc(C)nc(OC)n1,inactive
16,CCCOC(=O)NCCCN(C)C,inactive
17,CCOC(=O)[C@H](C)Oc1ccc(Oc2nc3ccc(Cl)cc3o2)cc1,inactive
18,CC(C)(c1ccc(O)cc1)c1ccc(O)cc1,inactive
19,CCOC(=O)COc1cc(-n2ncc(C(F)(F)F)c(C)c2=O)c(F)cc1Cl,inactive
20,C=CCOC(Cn1ccnc1)c1ccc(Cl)cc1Cl (stereo not given),inactive
21,COCCO,inactive
22,N#CSCSc1nc2ccccc2s1,inactive
23,C#CCOC(=O)[C@@H](C)Oc1ccc(Oc2ncc(Cl)cc2F)cc1,inactive
24,CC(C)(C)[C@@H](O)[C@@H](Cc1ccc(Cl)cc1)n1cncn1,inactive
25,CCCN(CCC)c1c([N+](=O)[O-])cc(C(F)(F)F)c(N)c1[N+](=O)[O-],inactive
26,CCSC(=O)N(CC(C)C)CC(C)C,inactive
27,CCCCOC(=O)C(C)Oc1ccc(Oc2ccc(C(F)(F)F)cn2)cc1 (stereo not given),inactive
28,CCCOC(=O)c1ccc(C(=O)OCCC)nc1,inactive
29,CCCCOC(=O)[C@@H](C)Oc1ccc(Oc2ccc(C(F)(F)F)cn2)cc1,inactive
30,CCC(O)=C1C(=O)CC(C(=O)O)CC1=O (stereo not given),inactive
